PubChem BioAssay (NCATS)
Records with an inconclusive call do not appear. Activity calls are given as the source filed them. Unless noted, the call rests on the fitted dose curve; in most records, active means well fitted curve in the direction sought with a large enough effect; inconclusive means small, poorly fitted or top-dose-only effect, or another doubt; inactive means no such curve, though single readings can be large; an effect the other way counts as inactive or inconclusive. Bridge positions count the residues as written; N and C are the ends. Square brackets hold non-standard residues; d marks the D form. Peptide text beside a SMILES is read from it. * marks the point of attachment. Ileψ(thiazoline)Cys = CC[C@H](C)[C@H](N)C1=N[C@H](C(=O)*)CS1; d(aIle) = CC[C@H](C)[C@@H](N)C(=O)O; dOrn = NCCC[C@@H](N)C(=O)O

Columns and labels:
[1] = S16 Schwann cell viability assay (CellTiter-Glo assay) (AID 624031);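 further: cellular ATP luminescence as a viability measure; plate controls were DMSO-treated cells for no effect and cell-free wells for full effect; nearly all actives have a fitted effect of over 70% in size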
Procedure, shortened: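 Native S16 rat Schwann cells, 500-750 cells/well in DMEM with 10% FBS, dosed with compound after overnight culture and incubated 24h at 37 degree Celsius/5% CO2. Viability by CellTiter-Glo luminescence; % activity normalized to no-cell wells and DMSO-treated cells.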

[2] = molecular target: Cytochrome P450 3A4 (Homo sapiens) (UniProt P08684); assay: qHTS Assay for Inhibitors and Substrates of Cytochrome P450 3A4 (AID 884); further: on the % scale 0 is the no-effect control and ±100 the full control effect; nearly all actives have a fitted effect of over 50% in size
Procedure, shortened: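 20 nM human CYP3A4 with 25 uM Luciferin-PPXE (at KM) in 200 mM KPO4, preincubated 10 min with compound; NADPH regeneration started a 60 min RT reaction. Luciferin detected by luminescence, normalized to 57 uM ketoconazole as full inhibition.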

[3] = molecular target: Cytochrome P450 2D6 (Homo sapiens) (UniProt P10635); assay: qHTS Assay for Inhibitors and Substrates of Cytochrome P450 2D6 (AID 891);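 further: luciferin methyl ether substrate demethylated by CYP2D6 with NADPH regeneration; on the % scale 0 is the no-effect control and ±100 the full control effect; nearly all actives have a fitted effect of over 60% in size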
Procedure, shortened: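 Human CYP2D6 (5 nM) with 30 uM Luciferin-ME EGE (at Km) in 100 mM KPO4, compound preincubated 10 min, then NADPH regeneration system for 60 min at room temperature. Luciferin read by luminescence; normalized to 1.43 uM quinidine.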

[4] = S16 Schwann cell PMP22 intronic element beta-lactamase assay (AID 624044; calls by dose curve;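 further: 0% = DMSO and -100% = potassium clavulanate positive control; nearly all actives have a fitted effect of over 15% in size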)
Procedure, shortened: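 Rat S16 Schwann cells with beta-Lac driven by a PMP22 intronic element, compound-treated 24 h at 37 °C. LiveBLAzer FRET B/G read: 460 nm normalized to potassium clavulanate vs DMSO; 535 nm FRET as viability; concentration-effect curves classified.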

CP203 = assay: qHTS profiling for inhibitors of Plasmodium falciparum proliferation (AID 504749); further: nearly all actives have a fitted effect of over 60% in size; further: potency means the concentration at half of the fitted maximal effect; conditions: P. falciparum in erythrocytes, SYBR Green DNA, 72 h; series mostly up to 12.8 µM
Procedure, shortened: (§1)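 Parasite proliferation within erythrocytes, 72 h exposure. Endpoint: SYBR Green I fluorescence after overnight lysis at room temperature. Controls: 0.29 uM artemisinin, DMSO.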

CP260 = assay: as above; conditions: P. falciparum in erythrocytes, SYBR Green DNA, 72 h; series mostly up to 12.8 µM
Procedure, shortened: as §1

CP335 = assay: as above; conditions: P. falciparum in erythrocytes, SYBR Green DNA, 72 h; series mostly up to 12.8 µM
Procedure, shortened: as §1

DFO2036 = assay: as above; conditions: P. falciparum in erythrocytes, SYBR Green DNA, 72 h; series mostly up to 12.8 µM
Procedure, shortened: as §1

GB4 = assay: as above; conditions: P. falciparum in erythrocytes, SYBR Green DNA, 72 h; series mostly up to 12.8 µM
Procedure, shortened: as §1

ICS = assay: as above; conditions: P. falciparum in erythrocytes, SYBR Green DNA, 72 h; series mostly up to 12.8 µM
Procedure, shortened: as §1

P94_40 = assay: as above; conditions: P. falciparum in erythrocytes, SYBR Green DNA, 72 h; series mostly up to 12.8 µM
Procedure, shortened: as §1

PC26 = assay: as above; conditions: P. falciparum in erythrocytes, SYBR Green DNA, 72 h; series mostly up to 12.8 µM
Procedure, shortened: as §1

TAB109 = assay: as above; conditions: P. falciparum in erythrocytes, SYBR Green DNA, 72 h; series mostly up to 12.8 µM
Procedure, shortened: as §1

W2 = assay: as above; conditions: P. falciparum in erythrocytes, SYBR Green DNA, 72 h; series mostly up to 12.8 µM
Procedure, shortened: as §1

7G8 = assay: as above; conditions: P. falciparum in erythrocytes, SYBR Green DNA, 72 h; series mostly up to 12.8 µM
Procedure, shortened: as §1

CP215 = assay: as above; conditions: P. falciparum in erythrocytes, SYBR Green DNA, 72 h; series mostly up to 12.8 µM
Procedure, shortened: as §1

[5] = molecular target: Cytochrome P450 3A4 (Homo sapiens) (UniProt P08684); assay: qHTS Assay for Activators of Cytochrome P450 3A4 (AID 885); further: nearly all actives have a fitted effect of over 65% in size; further: potency means the concentration at half of the fitted maximal effect
Procedure, shortened: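 Signal was normalized against complete inhibition by 57 uM ketoconazole. The reaction used 20nM CYP3A4 with 25uM Luciferin-PPXE, 10-min compound preincubation and a 60-min NADPH-supported step at RT.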

[6] = qHTS Assay for Identification of Small Molecule Agonists for Hypoxia Response Element Signaling Pathway (AID 914; active means well fitted activation curve with a large enough effect in the signal ratio, with a control signal flat, not every such curve was filed as active; the % refers to the signal ratio; further: % of control where 0% means no effect); conditions: ME-180 (cervical carcinoma) HRE-bla reporter, beta-lactamase ratio, CoCl2, 17 h; activation: active compounds read high
Procedure, shortened: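 HRE-bla ME-180 cells with beta-lactamase reporter under hypoxia response element, compounds with EC50 CoCl2 for 17 hours at 37 C. CCF4 substrate, 460nm/530nm emission ratio gave %Activity; AC50 from titration series.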

Chain of Cytochrome P450 3A4 (Homo sapiens) (P08684 whole entry, looked up): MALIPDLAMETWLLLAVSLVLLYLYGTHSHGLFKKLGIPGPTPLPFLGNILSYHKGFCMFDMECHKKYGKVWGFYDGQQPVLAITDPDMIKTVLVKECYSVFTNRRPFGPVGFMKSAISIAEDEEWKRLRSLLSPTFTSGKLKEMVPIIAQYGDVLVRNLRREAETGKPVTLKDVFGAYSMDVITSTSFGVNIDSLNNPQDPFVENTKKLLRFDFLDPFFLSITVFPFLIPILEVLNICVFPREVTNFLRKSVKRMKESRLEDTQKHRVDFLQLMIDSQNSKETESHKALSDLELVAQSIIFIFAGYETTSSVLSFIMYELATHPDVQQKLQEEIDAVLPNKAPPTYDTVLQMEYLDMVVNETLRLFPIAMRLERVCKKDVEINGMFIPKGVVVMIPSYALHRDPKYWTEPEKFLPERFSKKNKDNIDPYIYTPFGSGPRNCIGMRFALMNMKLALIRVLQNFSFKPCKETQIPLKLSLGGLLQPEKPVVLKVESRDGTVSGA
Chain of Cytochrome P450 2D6 (Homo sapiens) (P10635 whole entry, looked up): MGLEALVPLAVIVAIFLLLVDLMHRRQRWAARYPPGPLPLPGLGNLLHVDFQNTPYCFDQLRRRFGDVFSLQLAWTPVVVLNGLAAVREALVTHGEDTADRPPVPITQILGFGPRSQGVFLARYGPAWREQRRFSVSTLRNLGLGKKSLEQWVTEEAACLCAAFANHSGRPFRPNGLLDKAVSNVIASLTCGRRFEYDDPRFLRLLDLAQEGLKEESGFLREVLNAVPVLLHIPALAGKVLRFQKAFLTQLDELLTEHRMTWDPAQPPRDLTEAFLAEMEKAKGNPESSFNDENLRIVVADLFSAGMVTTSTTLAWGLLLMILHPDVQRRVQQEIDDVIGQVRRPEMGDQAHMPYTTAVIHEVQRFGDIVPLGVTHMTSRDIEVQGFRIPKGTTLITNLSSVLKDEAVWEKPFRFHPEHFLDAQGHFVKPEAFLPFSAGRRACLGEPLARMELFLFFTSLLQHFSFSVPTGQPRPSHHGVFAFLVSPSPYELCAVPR

CS(=O)(=O)c1ccc([C@H](O)[C@H](CF)NC(=O)C(Cl)Cl)cc1
inactive: outcome [1]

Cc1onc(-c2c(Cl)cccc2Cl)c1C(=O)N[C@H]1C(=O)N2[C@H]1SC(C)(C)[C@H]2C(=O)O
inactive: Potency [2] | Potency [3]

NC[C@@H]1O[C@H](O[C@@H]2[C@H](O[C@@H]3O[C@H](CO)[C@@H](O)[C@@H]3O)[C@@H](O)[C@@H](N)C[C@H]2N)[C@@H](N)[C@H](O)[C@@H]1O
inactive: outcome [1] | Potency [4] | Potency (CP203) | Potency (CP260) | Potency (CP335) | Potency (DFO2036) | Potency (GB4) | Potency (ICS) | Potency (P94_40) | Potency (PC26) | Potency (TAB109) | Potency (W2)

C=C1c2c(Cl)ccc(O)c2C(O)=C2C(=O)[C@@]3(O)C(O)=C(C(N)=O)C(=O)[C@@H](N(C)C)[C@@H]3[C@@H](O)[C@H]12
inactive: outcome [1] | Potency (CP203) | Potency (CP215) | Potency (P94_40)
active: Potency (7G8) 3160 nM | Potency (W2) 6420 nM

CC(=O)OCC(=O)[C@@]1(OC(C)=O)[C@H](C)C[C@H]2[C@@H]3C[C@H](F)C4=CC(=O)C=C[C@@]4(C)[C@]3(F)[C@H](O)C[C@@]21C
active: Potency [5] 6310 nM
inactive: Potency [2]

CO[C@H]1[C@H](O[C@H]2O[C@@H](C)[C@@H](O[C@@H]3C[C@](C)(O)[C@H](OC(=O)CC(C)C)[C@H](C)O3)[C@@H](N(C)C)[C@@H]2O)[C@@H](CC=O)C[C@@H](C)[C@@H](O)/C=C\C=C/C[C@@H](C)OC(=O)C[C@H]1OC(C)=O
active: Potency (TAB109) 1000 nM | Potency (W2) 1610 nM
inactive: Potency [5] | Potency [4]

C/C(=C(/CCO)SSC[C@@H]1CCCO1)N(C=O)Cc1cnc(C)nc1N
inactive: Potency [5]

CCCCC[C@H](O)/C=C\[C@@H]1[C@H](O)CC(=O)[C@@H]1CCCCCCC(=O)O
active: Potency (ICS) 3550 nM
inactive: outcome [1] | Potency (CP203) | Potency (CP215) | Potency (CP260) | Potency (CP335) | Potency (DFO2036) | Potency (P94_40) | Potency (PC26) | Potency (TAB109)

CCCC(=O)Nc1ccc(OC[C@@H](O)CNC(C)C)c(C(C)=O)c1
inactive: outcome [1] | Potency [4]

CC(=O)O[C@H]1C[C@@]2(C)[C@H](C[C@@H](O)[C@H]3[C@@]4(C)CC[C@@H](O)[C@@H](C)[C@H]4CC[C@@]32C)C1=C(CCC=C(C)C)C(=O)O
inactive: Potency [4] | Potency (CP203) | Potency (CP215) | Potency (CP260) | Potency (CP335) | Potency (GB4) | Potency (P94_40) | Potency (PC26) | Potency (TAB109) | Potency (W2)

O[C@@](CCN1CCCC1)(c1ccccc1)C1CCCCC1
active: Potency (7G8) 4470 nM | Potency (W2) 455 nM
inactive: outcome [1] | Potency [4] | Potency (CP260) | Potency (CP335) | Potency (GB4)

CC1(C)O[C@@H]2C[C@H]3[C@H]4C[C@H](F)C5=CC(=O)CC[C@]5(C)[C@@H]4[C@H](O)C[C@]3(C)[C@]2(C(=O)CO)O1
inactive: outcome [1] | Potency [4] | Potency (CP203) | Potency (CP260) | Potency (CP335) | Potency (DFO2036) | Potency (GB4) | Potency (ICS) | Potency (P94_40) | Potency (PC26) | Potency (TAB109) | Potency (W2)

CC(=O)O[C@]1(C(C)=O)CC[C@@H]2[C@@H]3C=C(C)C4=CC(=O)CC[C@@]4(C)[C@H]3CC[C@]21C
inactive: Potency [2] | outcome [1] | Potency [4] | Potency (CP203) | Potency (CP215) | Potency (CP260) | Potency (CP335) | Potency (GB4) | Potency (P94_40) | Potency (TAB109) | Potency (W2)

Cc1onc(-c2ccccc2Cl)c1C(=O)N[C@H]1C(=O)N2[C@H]1SC(C)(C)[C@H]2C(=O)O
inactive: outcome [1] | Potency [4] | Potency (CP203) | Potency (CP215) | Potency (CP260) | Potency (CP335) | Potency (DFO2036) | Potency (GB4) | Potency (ICS) | Potency (P94_40) | Potency (PC26) | Potency (TAB109) | Potency (W2)

C[C@H]1CS(=O)(=O)CCN1/N=C\c1ccc([N+](=O)[O-])o1
inactive: Potency [4] | Potency (CP203) | Potency (CP215) | Potency (CP335) | Potency (DFO2036) | Potency (ICS) | Potency (P94_40) | Potency (PC26)

COc1ccc([C@@H]2CC(=O)c3c(O)cc(O)cc3O2)cc1O
inactive: Potency [5]

CC(C)(C)NC[C@H](O)COc1cccc2c1C[C@@H](O)[C@@H](O)C2
inactive: outcome [1] | Potency [4] | Potency (7G8) | Potency (CP203) | Potency (CP215) | Potency (CP260) | Potency (CP335) | Potency (GB4) | Potency (ICS) | Potency (P94_40) | Potency (PC26) | Potency (TAB109) | Potency (W2)

CC[C@@H]1OC(=O)[C@H](C)[C@H](O[C@@H]2C[C@](C)(OC)[C@H](O)[C@H](C)O2)[C@H](C)[C@H](O[C@@H]2O[C@@H](C)C[C@@H](N(C)C)[C@@H]2O)[C@](C)(O)C[C@H](C)C(=NOCOCCOC)[C@H](C)[C@H](O)[C@]1(C)O
inactive: Potency [5] | outcome [1] | Potency [4] | Potency (7G8) | Potency (CP203) | Potency (CP335) | Potency (GB4) | Potency (ICS) | Potency (P94_40) | Potency (PC26) | Potency (TAB109)

COC(=O)[C@@H]1[C@@H]2C[C@H]3c4[nH]c5cc(OC)ccc5c4CCN3C[C@@H]2C[C@H](OC(=O)c2cc(OC)c(OC)c(OC)c2)[C@H]1OC
inactive: Potency [5]

CC[C@H](C)[C@H](N)C1=N[C@H](C(=O)N[C@@H](CC(C)C)C(=O)N[C@@H](CCC(=O)O)C(=O)N[C@@H](C(=O)N[C@H]2CCCCNC(=O)[C@@H](CC(N)=O)NC(=O)[C@@H](CC(=O)O)NC(=O)[C@@H](Cc3cnc[nH]3)NC(=O)[C@@H](Cc3ccccc3)NC(=O)[C@@H]([C@@H](C)CC)NC(=O)[C@@H](CCCN)NC2=O)[C@@H](C)CC)CS1 ({Ileψ(thiazoline)Cys}-LE[d(aIle)]K[dOrn][d(aIle)][dF][dH][dD][dN]; lactam 4-C)
inactive: activation [6] -5.24% | outcome [1] | Potency (7G8) | Potency (CP203) | Potency (CP215) | Potency (CP260) | Potency (CP335) | Potency (DFO2036) | Potency (GB4) | Potency (ICS) | Potency (P94_40) | Potency (PC26) | Potency (TAB109) | Potency (W2)

COc1ccccc1OC[C@H](O)CO
inactive: outcome [1] | Potency (7G8) | Potency (CP203) | Potency (CP215) | Potency (CP260) | Potency (CP335) | Potency (DFO2036) | Potency (GB4) | Potency (ICS) | Potency (P94_40) | Potency (PC26) | Potency (TAB109) | Potency (W2)

CCC(=O)OCC(=O)[C@@]1(OC(=O)CC)[C@H](C)C[C@@H]2[C@@H]3[C@H]([C@@H](O)C[C@@]21C)[C@]1(C)C=CC(=O)C=C1C[C@@H]3Cl
inactive: Potency [4]
active: Potency (7G8) 1000 nM | Potency (CP260) 3980 nM | Potency (ICS) 1120 nM | Potency (W2) 1610 nM

CC1=C(C(=O)O)N2C(=O)[C@@H](NC(=O)[C@@H](N)c3ccc(O)cc3)[C@@H]2SC1
inactive: outcome [1] | Potency [4] | Potency (7G8) | Potency (CP203) | Potency (CP215) | Potency (CP260) | Potency (CP335) | Potency (GB4) | Potency (ICS) | Potency (P94_40) | Potency (PC26) | Potency (TAB109) | Potency (W2)
